In PubChem BioAssay AID1259415 (National Center for Advancing Translational Sciences (NCATS), 2018):
About 18,000 (4.4%) of roughly 410,000 compounds were called active. Roughly 7% stayed inconclusive and do not appear here. The sample as a whole holds a higher share of actives than the screen did. Values without a mark were called inactive. No stated cut-off is given here; in the data, active means activity change below about -60%; inconclusive means no clear call, values can overlap the other calls; inactive means above about -39%.

Experiment: qHTS Assay for inhibitors of the human cytomegalovirus (HCMV)
Conditions: HFF cells, HCMV-luciferase reporter, 72 h; at 57.5 µM; active compounds read low
In short: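 HFF cells seeded 16 h at 37C, treated with compounds, infected with luciferase-reporter HCMV at MOI 1 PFU/cell; luciferase read at 72 h post infection, normalized to buffer-only and Salinomycin controls.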
On the % scale 0 is the no-effect control and ±100 the full control effect.

In order of falling activity change, negative = inhibition:
1. S=C(NN=Cc1ccccn1)Nc1ccccn1  279%
2. CN(C(=O)COC(=O)Cn1cnc2c1c(=O)n(C)c(=O)n2C)C1(C#N)CCCCC1  40.8%
3. CC(=O)Nc1ccc(NC(=O)CSc2nnc3c4cc(Br)ccc4n(C)c3n2)cc1  38.8%
4. Cc1cc(=O)oc(C)c1C(=O)Nc1cnc2ccccc2c1  38.4%
5. CC(Sc1nnc(C2CC2)n1C1CC1)C(=O)Nc1ccc(C(N)=O)cc1 (configuration not stated)  36.3%
6. CCc1ccc2oc(-c3ccc(C)c(NC(=O)/C=C/c4ccco4)c3)nc2c1  34.4%
7. CCc1cc2c(cc3c(=O)n(CC(=O)NCc4cccc(Cl)c4)nc(CC)n32)s1  34.4%
8. CC1CCN(c2nc3ccc(C(=O)N4CCN(c5ccccc5)CC4)cc3s2)CC1  31.7%
9. COc1cccc(C(NC(C)=O)c2nc(-c3ccccc3OC)cs2)c1 (configuration not stated)  28.9%
10. CC1CCc2noc(NC(=O)c3ccc([N+](=O)[O-])cc3)c2C1 (configuration not stated)  26.6%
11. CNC(=S)N/N=C/c1ccc(N2CCOCC2)s1  26.5%
12. Cc1ccc(Cn2c(=O)n(CCCC(=O)NCc3ccccc3Cl)c(=O)c3ccccc32)cc1  20.2%
13. CCCOc1ccc(Cc2c(O)nc(SC)[nH]c2=O)cc1C  15.7%
14. NS(=O)(=O)c1ccc(NC(=O)COc2ccc(S(=O)(=O)NC3CCCCC3)cc2)cc1  15.5%
15. Cc1ccc(CCNC(=O)c2ccc3c(c2)nc2n3CCC(C)C2)cc1 (configuration not stated)  14.9%
16. Oc1ccc(-c2nc3ccc(Cl)cn3c2Nc2ccc3c(c2)OCO3)cc1  12.9%
17. CCC(C)NC(=O)Cn1c(=O)n(-c2ccc(Cl)cc2)c(=O)c2c3c(sc21)CCCC3 (configuration not stated)  12.8%
18. Cc1ccccc1NC(=O)c1ccc(COc2ccc3c(C)cc(=O)oc3c2)cc1  10.2%
19. Nc1ncnc2c1ncn2C1OC(CO)CC1O (configuration not stated)  8.48%
20. COc1cccc(C(=O)NCc2ccc3c(c2)CCN3C(=O)c2ccncc2)c1  8.47%
21. CC1(C)CN(CCc2ccccc2)C(=O)[C@H]1CC(=O)Nc1ccc(Br)cc1  8.25%
22. COc1ccc(NC(=O)C[C@H]2C(=O)N(CCc3ccccc3)C[C@@H]2C)cc1  5.53%
23. Cc1cccc(Cc2c(C)nc3nc(SCc4ccccc4Cl)nn3c2C)c1  4.98%
24. Cc1cc2c(cc3c(SCc4cccc(Cl)c4)nnc(C)n32)o1  4.43%
25. COc1ccc(CNCCc2c[nH]c3ccccc23)cc1OC  4.34%
26. Cc1ccc(CN(C(=O)c2ccccc2[N+](=O)[O-])c2ccccn2)cc1  3.28%
27. CCCc1nn2c(=O)cc(CSCC(=O)Nc3cccc(C)c3)nc2s1  2.89%
28. CCN(Cc1ccncc1)C(=S)Nc1ccccc1C  2.81%
29. COc1cccc(-c2nnc3n(CCc4ccccc4)c(=O)c4ccccc4n23)c1O  2.64%
30. Cc1ccc(NC(=O)Cn2c(=O)n(-c3ccccc3)c(=O)c3c4c(sc32)CCCC4)cc1  2.61%
31. Cc1cc(C)cc(NS(=O)(=O)c2ccc(-c3cc(C)no3)s2)c1  0%
32. CCc1ccc(N2C(=O)CN(S(=O)(=O)CC)CC2(C)C(=O)NC2CCCCC2)cc1 (configuration not stated)  0%
33. Cc1c(C)n(Cc2ccc(Cl)cc2)c2ccc(C(=O)N3CCN(c4ccccc4F)CC3)cc12  0%
34. Cc1cc(C)n2nc(CNS(=O)(=O)c3c(F)c(F)c(F)c(F)c3F)nc2n1  0%
35. Fc1ccc(C(Nc2ccc(Cl)c(C(F)(F)F)c2)c2nnc(-c3ccccc3)o2)cc1 (configuration not stated)  -0.379%
36. CS(=O)(=O)N(CC(=O)N/N=C/c1ccccn1)c1ccc(Oc2ccccc2)cc1  -1.4%
37. CCOc1ccc(C(=O)c2cn(Cc3ccc(F)cc3)c3ccc(F)cc3c2=O)cc1  -1.76%
38. COc1ccc(N2CCN(C(=O)[C@@H](NC(=O)c3cc(OC)cc(OC)c3)C(C)C)CC2)cc1  -2.95%
39. O=c1nc(N/N=C/c2ccco2)cn[nH]1  -3.52%
40. Cc1cc2c(cc3c(SCc4nc(-c5ccccc5)oc4C)nnc(C)n32)o1  -3.85%
41. Cc1cc(C)nc(NS(=O)(=O)c2ccc(NC(=O)c3cc(=O)c4ccc(C)c(C)c4o3)cc2)n1  -4.22%
42. CCCCOc1ccc(Cn2c(=O)oc3ccc(C)cc32)cc1OC  -4.31%
43. COC(=O)Cc1nnn2c1[C@H](C)[C@H](c1ccccc1[N+](=O)[O-])OCC2  -4.47%
44. Cc1ccc(-n2c(=O)c3cccnc3n2CC(=O)Nc2ccccc2C(F)(F)F)cc1C  -5.4%
45. COc1ccc(-c2cc(-c3ccc(F)cc3)nc3c2COc2ccccc2-3)cc1  -6.64%
46. CCc1ccc2ncc3c(-c4ccc(C)cc4)nn(CC(=O)NCc4ccccc4)c3c2c1  -6.71%
47. COc1cc(OC)cc(C(=O)N[C@H](C(=O)OCC(=O)NC(C)c2ccccc2)C(C)C)c1 (some centres not stated)  -6.95%
48. CC(=O)Nc1ccc(S(=O)(=O)Nc2cc(C)cn(Cc3ccc(C)cc3)c2=O)cc1  -7.02%
49. C=CCNC(=S)NNC(=O)c1ccc(Br)o1  -7.15%
50. Cc1nc(SCCOc2ccc(Cl)cc2)[nH]c(=O)c1Cc1ccccc1  -7.29%
51. CCCCc1nn2c(=O)cc(COC(=O)c3ccccc3NC(=O)C(C)(C)C)nc2s1  -7.43%
52. O=C1Nc2cc(Cl)c(Cl)cc2N(O)N1c1ccccc1Cl  -10%
53. COc1ccc(NC(=O)C(C)SCc2ccccc2)cc1 (configuration not stated)  -10.8%
54. CCn1cc(C(=O)N2CCN(c3cc(Cl)ccc3C)CC2)c(=O)c2cc(S(=O)(=O)N3CCCC3)ccc21  -11.4%
55. COc1ccc(CN2C(=O)CC(Cc3ccc(C)cc3)C2=O)cc1OC (configuration not stated)  -12.9%
56. CCCc1nc2scc(-c3ccc(C)cc3)c2c(=O)n1N  -13.5%
57. CCOC(=O)CN1C(C(=O)c2ccccc2)=C(OC(=O)C(C)(C)C)c2ccccc2S1(=O)=O  -14%
58. COc1ccc(S[C@]2(c3nc(C)no3)CC(=O)N(C(=O)C3CC3)[C@@H]2c2ccc(OC)cc2)cc1  -16.8%
59. S=c1[nH]nc(CSCc2ccc(Cl)cc2Cl)n1-c1ccccc1  -18.3%
60. COc1ccc(C(=O)NCC(c2ccc(N(C)C)cc2)N2CCc3ccccc32)c(OC)c1 (configuration not stated)  -18.8%
61. Cc1ccc(NC(=O)NNC(=O)c2sccc2-n2cccc2)cc1  -19%
62. CCn1c(-c2ccncc2)n[nH]c1=S  -21.8%
63. CCC(CC)c1nn2cc(-c3ccccc3)nc2s1  -21.9%
64. Cc1nn(C)cc1/C=C1\CCC/C(=C\c2cn(C)nc2C)C1=O  -22.6%
65. CCC(=O)N1CCc2cc(S(=O)(=O)NC(Cc3ccccc3)C(=O)NCc3ccccc3)ccc21 (configuration not stated)  -22.7%
66. O=C(CN1C(=O)COc2ccc(S(=O)(=O)N3CCCCCC3)cc21)N1CCN(c2cccc(C(F)(F)F)c2)CC1  -23.3%
67. COc1cccc(CNn2cn[nH]c2=S)c1OCc1ccccc1  -23.6%
68. CCN(CC)CCn1c(=S)[nH]c2ncccc2c1=O  -27.4%
69. COc1ccc(CNC(=O)COCc2cc(-c3cccs3)on2)cc1OC  -28.2%
70. Cc1ccc(C(CNC(=O)Nc2ccccc2)N2CCN(C)CC2)cc1 (configuration not stated)  -29.6%
71. CC(=O)c1c(C)[nH]c(C(=O)COc2ccc3c(C)cc(=O)oc3c2)c1C  -31.5%
72. CCN(C(=O)CSc1cccc[n+]1[O-])c1ccccc1  -32.1%
73. CCn1c(CN2CCC(C)CC2)nc2cc(NC(=O)c3ccccc3[N+](=O)[O-])ccc21  -37.4%
74. O=C(CSc1cccc[n+]1[O-])NCCCc1ccccc1  -39.5%

In the case of COc1cccc(CNCCc2c[nH]c3ccccc23)c1OCc1ccccc1F, the activity change, negative = inhibition is reported as -99.3% (active).
With Cc1nnc(N/N=C/c2ccccn2)[nH]c1=O the activity change, negative = inhibition was -97.8% (active).
With COc1cc(OC)cc(C(=O)N[C@H](C(=O)Nc2nc3ccccc3[nH]2)C(C)C)c1 the activity change, negative = inhibition was -77% (active).
For CC(Sc1nnc2c(n1)C1CCC2(C)C1(C)C)C(=O)Nc1ccccc1 (configuration not stated), the activity change, negative = inhibition was -60.9% (active).
In the case of Oc1c(Cl)cc(Cl)c(Cl)c1Cc1c(O)c(Cl)cc(Cl)c1Cl, the activity change, negative = inhibition is reported as -95.4% (active).
With Cc1cc(=O)oc2cc(OCC3CC(c4ccccc4Cl)=NO3)ccc12 (configuration not stated) the activity change, negative = inhibition was -90.9% (active).
For CCCCOc1ccc(CN2C(=O)C(=O)c3cc(Br)cc(C)c32)cc1OC, the activity change, negative = inhibition was -102% (active).
For O=C(C[C@H]1C(=O)N(c2ccc(F)c(F)c2)C[C@@H]1Cc1ccccc1)Nc1ccccc1, the activity change, negative = inhibition was -93.1% (active).
For Cc1ccc(-c2csc(NC3OC(=O)c4ccccc43)n2)cc1 (configuration not stated), the activity change, negative = inhibition was 0% (active).
For COc1ccc2c(c1OC)C(=O)OC2Nc1nc(-c2ccccc2)cs1 (configuration not stated), the activity change, negative = inhibition was -104% (active).
In the case of COc1ccc(-c2csc(NC3OC(=O)c4ccccc43)n2)cc1 (configuration not stated), the activity change, negative = inhibition is reported as -107% (active).
With O=C(CSc1cccc[n+]1[O-])c1ccc(-c2ccccc2)cc1 the activity change, negative = inhibition was -97.9% (active).
With CCn1c(CSCc2c(Cl)cccc2Cl)n[nH]c1=S the activity change, negative = inhibition was -67.6% (active).
For CCOC(=O)c1c(NC(C)=O)c2c3c(sc2n1Cc1c(C)cc(C)cc1C)CCCC3, the activity change, negative = inhibition was -73.8% (active).
In the case of C=CCNC(=S)N/N=C/c1ccc(C)s1, the activity change, negative = inhibition is reported as 0% (active).
With CC1(C)CC2CC(C)(CN2c2ncnc3ccc(Br)cc23)C1 (configuration not stated) the activity change, negative = inhibition was -62.4% (active).
In the case of C=CC[n+]1c(-c2ccc(C)cc2)csc1NNC(=O)Nc1ccccc1, the activity change, negative = inhibition is reported as -69.2% (active).
In the case of CCCOc1ccc(Cc2c(Cl)nc(SC)nc2NC)cc1, the activity change, negative = inhibition is reported as -93.9% (active).
